Laboratory results published in PubChem BioAssay (Tox21).
Results filed as inconclusive are left out. Activity calls are given as the source filed them. Unless noted, the call rests on the fitted dose curve.

Key:
[1] = target: Thyrotropin receptor (Homo sapiens) (UniProt P16473); assay: qHTS assay to identify small molecule agonists of the thyroid stimulating hormone receptor (TSHR) signaling pathway (AID 1224843); further: nearly all actives have a fitted effect of over 45% in size
How it was run: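 Agonist activity read as cAMP rise via d2/cryptate HTRF competition, 1 h room-temperature detection, in HEK293 cells expressing TSHR. Fifteen-point titrations, each run in triplicate, with a 30 min room-temperature incubation beforehand.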

[2] = qHTS assay to identify small molecule agonists of the hypoxia (HIF-1) signaling pathway - cell viability counter screen (AID 1224844); further: nearly all actives have a fitted effect of over 50% in size
How it was run: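 CellTiter-Glo luminescence read-out, 30 min RT, taken in the same wells as the beta-lactamase HRE reporter assay; HRE-bla ME-180 cells, 0.5% dialyzed FBS, 17 hr compound treatment at 37C, 5% CO2.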

[3] = qHTS assay to identify small molecule agonists of H2AX (AID 1224845; active means well fitted activation curve with a large enough effect in the signal ratio in the repeat runs, not every such curve was filed as active; the % refers to the signal ratio)
How it was run: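 Phospho-H2AX Ser139 measured by HTRF (ex 320 nm; em 665 and 620 nm) after 24 hr antibody incubation. Compounds, 15 concentrations, 0.76% DMSO, were applied to CHO-K1 cells for 3hr at 37C before lysis.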

[4] = qHTS assay to identify small molecule agonists of the hypoxia (HIF-1) signaling pathway (AID 1224846; active means well fitted activation curve with a large enough effect in the signal ratio in the repeat runs, not every such curve was filed as active; the % refers to the signal ratio)
How it was run: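 Beta-lactamase FRET read-out (CCF4-AM substrate) from ME-180 cells carrying an HRE-driven bla reporter, after 17 hrs compound exposure at 37C/5% CO2. Cells were seeded at 2,000 per well in 0.5% dialyzed FBS medium and preincubated 5 hrs.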

[5] = qHTS assay to identify small molecule agonists of H2AX - cell viability counter screen (AID 1224847); further: top concentration of the series differs between compounds; nearly all actives have a fitted effect of over 30% in size
How it was run: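 Compounds tested at 15 concentrations were incubated 3 hr at 37C with wild-type CHO-K1 cells; cellular ATP-based luminescence (CellTiter-Glo) indicated viability.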

[6] = qHTS RealTime-Glo MT Cell Viability Assay in HepG2 cells - 24 hour (AID 1224867; active means well fitted curve in the direction sought with a large enough effect in the repeat runs; an effect the other way counts as inactive or inconclusive; further: nearly all actives have a fitted effect of over 50% in size)
How it was run: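 HepG2 suspension premixed with RealTime-Glo reagents is plated at 600 cells per well and left 5 h at 37 C/5% CO2. Compounds in DMSO then go in, and bioluminescence reflecting viable cell number is recorded over 40 h.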

[7] = qHTS RealTime-Glo MT Cell Viability Assay in HEK293 cells - 32 hour (AID 1224868; active means well fitted curve in the direction sought with a large enough effect in the repeat runs; an effect the other way counts as inactive or inconclusive; further: top concentration of the series differs between compounds; nearly all actives have a fitted effect of over 50% in size)
How it was run: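 Reads taken at 0, 8, 16, 24, 32 and 40 h from the same wells. HEK293 cells (600/well) carried RealTime-Glo reagents from seeding, with compound added after a 5 h settle at 37 C.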

[8] = A CellTox Green Cytotoxicity Assay to monitor cytotoxicity in HEK293 cells - 0 hour (AID 1224869; active means well fitted curve in the direction sought with a large enough effect in the repeat runs; an effect the other way counts as inactive or inconclusive; further: nearly all actives have a fitted effect of over 50% in size)
How it was run: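 Read-out: fluorescence of a cell-impermeant cyanine dye staining DNA of dead cells, proportional to cytotoxicity. HEK293, 600 cells/well with reagent, compound (23 nL DMSO) added after 5 h; reads at 0, 8, 16, 24, 32, 40 h.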

[9] = qHTS assay to identify small molecule antagonists of the estrogen related receptor (ERR) signaling pathway from Tox21 library (AID 1224848; active means well fitted curve in the direction sought with a large enough effect in the repeat runs; an effect the other way counts as inactive or inconclusive; further: nearly all actives have a fitted effect of over 50% in size)
How it was run: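 Luciferase luminescence (ONE-Glo, 30 min room temperature) was the read-out. Cells of the NTP-supplied ERR line, 2,000 per well, were given 6 h at 37 C before compound addition in DMSO and 18 h exposure at 37 C.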
On the % scale 0 is the no-effect control and ±100 the full control effect.

Thyrotropin receptor (Homo sapiens), sequence (P16473 whole entry, looked up): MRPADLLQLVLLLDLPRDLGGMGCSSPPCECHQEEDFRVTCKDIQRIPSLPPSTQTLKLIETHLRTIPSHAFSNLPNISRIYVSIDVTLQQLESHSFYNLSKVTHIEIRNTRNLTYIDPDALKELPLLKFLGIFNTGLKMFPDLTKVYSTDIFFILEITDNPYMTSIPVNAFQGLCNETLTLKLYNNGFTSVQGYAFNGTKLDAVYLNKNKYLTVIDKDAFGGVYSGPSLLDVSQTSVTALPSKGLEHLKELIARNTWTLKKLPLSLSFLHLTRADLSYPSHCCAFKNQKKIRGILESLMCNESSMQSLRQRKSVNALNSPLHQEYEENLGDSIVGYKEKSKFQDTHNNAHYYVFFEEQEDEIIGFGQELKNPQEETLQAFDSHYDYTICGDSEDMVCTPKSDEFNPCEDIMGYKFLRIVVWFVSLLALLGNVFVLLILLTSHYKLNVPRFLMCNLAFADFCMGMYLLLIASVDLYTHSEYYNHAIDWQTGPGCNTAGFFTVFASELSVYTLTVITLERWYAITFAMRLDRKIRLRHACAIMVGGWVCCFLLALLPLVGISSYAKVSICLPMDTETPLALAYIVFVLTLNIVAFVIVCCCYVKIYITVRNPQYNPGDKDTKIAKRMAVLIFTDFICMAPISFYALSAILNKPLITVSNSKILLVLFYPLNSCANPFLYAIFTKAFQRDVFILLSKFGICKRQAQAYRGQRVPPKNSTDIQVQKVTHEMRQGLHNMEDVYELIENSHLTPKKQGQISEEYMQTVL

Nc1ccc2ccccc2c1S(=O)(=O)O
inactive: Potency [1] | Potency [2] | Potency [3] | outcome [4] | Potency [5] | Potency [6] | Potency [7] | Potency [8]

CC1=C(O)C(=O)OC1C (stereo not drawn)
inactive: Potency [1] | Potency [2] | Potency [3] | outcome [4] | Potency [5] | Potency [6] | Potency [7] | Potency [8]

CN1CCN(c2c(F)cc3c(=O)c(C(=O)O)cn(CCF)c3c2F)CC1
inactive: Potency [1] | Potency [2] | Potency [3] | outcome [4] | Potency [5] | Potency [6] | Potency [7] | Potency [8]

COC(=O)c1ccc2cc(C(=O)OC)ccc2c1
inactive: activation [1] 2.3% [at 19 µM] | activity change, negative = cytotoxicity [2] 1.66% [at 15.8 µM] | activation (H2AX phosphorylation) [3] 0.148% [at 31.6 µM] | activation [4] -0.33% [at 15.8 µM] | activity change, negative = cytotoxicity [5] 2.5% [at 31.6 µM] | activity, negative = inhibition [9] 23.9% [at 19 µM] | activity change, negative = cytotoxicity [6] 2.88% [at 15.8 µM] | activity change, negative = cytotoxic [7] -1.06% [at 15.8 µM] | cytotoxicity [8] 2.02% [at 15.8 µM]

COC(=O)C(C)O (stereo not drawn)
inactive: Potency [1] | Potency [2] | Potency [3] | outcome [4] | Potency [5] | Potency [6] | Potency [7]

NC(=O)NS(=O)(=O)c1ccc(Cl)cc1
inactive: Potency [1] | Potency [2] | Potency [3] | outcome [4] | Potency [5] | Potency [6] | Potency [7] | Potency [8]

Cc1cn([C@@H]2O[C@H](CO)[C@@H](O)[C@@H]2F)c(=O)[nH]c1=O
inactive: Potency [1] | Potency [2] | Potency [3] | outcome [4] | Potency [5] | Potency [6] | Potency [7] | Potency [8]

O=C(O)[C@@H]1CSCN1
inactive: Potency [1] | Potency [2] | Potency [3] | outcome [4] | Potency [5] | Potency [6] | Potency [7] | Potency [8]

CCC1(C)NC(=O)NC1=O (stereo not drawn)
inactive: Potency [1] | Potency [2] | Potency [3] | outcome [4] | Potency [5] | Potency [6] | Potency [7] | Potency [8]

CCCOCCC
inactive: Potency [1] | Potency [2] | Potency [3] | outcome [4] | Potency [5] | Potency [6] | Potency [7] | Potency [8]

Cc1c(N)cccc1N
inactive: Potency [1] | Potency [2] | Potency [3] | outcome [4] | Potency [5] | Potency [6] | Potency [7]

O=C(O)c1cccc(Cl)c1Cl
inactive: Potency [1] | Potency [2] | Potency [3] | outcome [4] | Potency [5] | Potency [6] | Potency [7] | Potency [8]

FC(F)(F)C(Cl)(Cl)Cl
inactive: Potency [1] | Potency [2] | Potency [3] | outcome [4] | Potency [5] | Potency [6] | Potency [7] | Potency [8]

O=Cc1ccc(F)c(Br)c1
inactive: Potency [1] | Potency [2] | Potency [3] | outcome [4] | Potency [5] | Potency [6] | Potency [7]

Oc1ccccc1F
inactive: Potency [1] | Potency [2] | Potency [3] | outcome [4] | Potency [5] | Potency [6] | Potency [7] | Potency [8]

NS(=O)(=O)c1cc(-c2nn[nH]n2)c(NCc2cccs2)cc1Cl
inactive: Potency [1] | Potency [2] | Potency [3] | outcome [4] | Potency [5] | Potency [6] | Potency [7] | Potency [8]

COC(C)CCO (stereo not drawn)
inactive: Potency [1] | Potency [2] | Potency [3] | outcome [4] | Potency [5] | Potency [6] | Potency [7] | Potency [8]

Oc1ccccc1C=NCc1ccccc1
inactive: Potency [1] | Potency [2] | Potency [3] | outcome [4] | Potency [5] | Potency [6] | Potency [7] | Potency [8]

CCN(CC)CCNC(=O)COc1ccc(Cl)cc1
inactive: Potency [1] | Potency [2] | Potency [3] | outcome [4] | Potency [5] | Potency [6] | Potency [7] | Potency [8]

CCOC(=O)C(Br)c1ccccc1 (stereo not drawn)
inactive: Potency [1] | Potency [2] | Potency [3] | outcome [4] | Potency [5] | Potency [6] | Potency [7] | Potency [8]
